Experimental data: PubChem BioAssay (NCI)
The panel holds about 83,000 compounds, 20% with a hit somewhere; the sample as a whole holds those more often.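 For each line, cells grew in 96-well plates with the test compound present at a single concentration for 48 hours.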 Active and inactive are the calls of the source. How the source made its calls: active means growth percent below 10; inactive means the rest.

tested on: HL-60(TB) leukemia; test: NCI-60 one-dose screen, 48 h (100 = growth as untreated, 0 = no growth, -100 = all killed); conditions: 10 µM unless noted

**Q.** With `CCCCCc1nc2c(c3c1CCCC3)CCCC2` as the molecule, how does the growth read?
**A.** The growth was -15.2% (active).

**Q.** For `COc1cc(NCC(O)CN(CC(C)C)CC(C)C)c2ncccc2c1` (stereo unspecified), which growth is on record?
**A.** The growth was 62.7% (inactive).

**Q.** Which growth does the source give for `COc1cc(C)c(Cc2cnc(N)nc2N)cc1OC` here?
**A.** Its growth is 129% (inactive).

**Q.** `COc1ccc(/C(C#N)=C/c2nc3c(N4CCOCC4)nc(Cl)nc3n2C)cc1OC` was tested. Which growth did it give?
**A.** The growth was -28% (active).

**Q.** For `c1ccc2[nH]c(Cc3nc4ccccc4[nH]3)nc2c1`, which growth is on record?
**A.** Its growth is 75.6% (inactive).

**Q.** Which growth does the source give for `CNC(=O)c1cc(Oc2ccc3nc(NC(=O)Nc4ccc(F)cc4F)sc3c2)ccn1` here?
**A.** Its growth is 98.3% (inactive).

**Q.** How did the growth turn out when `COc1ccc(-c2cn(-c3ccc(Cl)cc3)c(=S)[nH]2)cc1OC` was run?
**A.** Its growth is 56.1% (inactive).

**Q.** `O=c1[nH]c(=O)c2cc(Cl)cc(Cl)c2[nH]1` was tested. Which growth did it give?
**A.** The growth was 100% (inactive).

**Q.** `Cc1n(Cc2ccc3ccccc3c2)c(Cl)c(Cl)[n+]1Cc1ccc2ccccc2c1` was tested. Which growth did it give?
**A.** Its growth is -34.6% (active).

**Q.** Which growth does the source give for `O=C1N(C[P+](c2ccccc2)(c2ccccc2)c2ccccc2)CCCN1C[P+](c1ccccc1)(c1ccccc1)c1ccccc1` here?
**A.** The growth was 62.9% (inactive).

**Q.** `COc1ccc(C(=O)COc2cccc(/C=C3\CSc4ccc(C)cc4C3=O)c2)cc1` was tested. Which growth did it give?
**A.** The growth was 45.6% (inactive).

**Q.** Which growth does the source give for `Nc1ccc(C2=Nc3cccc4cccc(c34)S2)cc1` here?
**A.** Its growth is 76.7% (inactive).

**Q.** Which growth does the source give for `Clc1ccc(/C=C/c2nc(Nc3ccc(Cl)cc3)c3ccccc3n2)cc1` here?
**A.** The growth was 102% (inactive).

**Q.** For `C[C@@H]1CN(c2cnc(C(=O)Nc3cc(F)cc4cccnc34)cn2)C[C@H](C)N1`, which growth is on record?
**A.** The growth was 82.4% (inactive).

**Q.** Which growth does the source give for `Cc1cc2ccccc2nc1-c1ccccc1F` here?
**A.** Its growth is 97.4% (inactive).

**Q.** How did the growth turn out when `Clc1ccc(/C=C2\CCCC3=C2N=C2SC=NN2C3c2ccc(Cl)cc2)cc1` (stereo unspecified) was run?
**A.** Its growth is 91.1% (inactive).
